Wnt act: activates Wnt/beta-catenin signaling in a reporter cell assay. activation, % at 9.35 µM. 300,000 compounds, 1.2% hits. activator, plate reader; in the data active = activation above about 30%, passing the limit was not always enough; inconclusive = no clear call, values can overlap the other calls;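 note: 0% = neutral control wells and 100% = positive control wells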
MITF TRPM1 HTS: MITF TRPM1 promoter activation in melanoma cells | SK-MEL-5 TRPM1-promoter luciferase, 24 h; % of positive control, neutral wells = 0 | activation, % at 12.5 µM | 300,000 compounds, 0.75% hits;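 active = mean activation of at least 80% with every replicate also reaching 80%; inconclusive = mean reaches 80% but some replicate falls short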;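 note: 0% = neutral control wells and 100% = parthenolide positive control wells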
PvdQ inh: P. aeruginosa PvdQ acylase inhibition. purified PvdQ acylase, fluorescence plate reader. inhibition, % at 10 µM. 340,000 compounds, 0.063% hits; in the data active = inhibition above about 30%, passing the limit was not always enough; inconclusive = no clear call, values can overlap the other calls;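 note: 0% = vehicle neutral wells and 100% = reference inhibitor wells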
N-glyco inh: blocks N-linked glycosylation in D54 reporter cells | 360,000 compounds, 0.23% hits | D54 ERlucT glycosylation luciferase reporter, 24 h; percent of 100 nM tunicamycin response | reporter increase, % at 12.5 µM;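 active = mean luciferase reporter signal, scaled so untreated is 0 and the glycosylation-blocking control 100, at or above a set limit in every replicate; inconclusive = mean reaches the limit but not every replicate does; inactive = mean below the limit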;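 note: luciferase carries N-glycosylation sites so blocking glycosylation raises the light; 0% = median of neutral control wells and 100% = median of 100 nM tunicamycin wells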
esBAF inh: blocks esBAF chromatin remodeling in mouse ES cells | Bmi1-luciferase knock-in reporter, 24 h; 100% = twice the neutral-well signal | 350,000 compounds, 2% hits | AID 602393 | reporter increase, % at 12.5 µM; in the data active = activation above about 40%; inconclusive = no clear call, values can overlap the other calls;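 note: 0% = median of the plate's neutral control wells and 100% = double that signal; a rise in the Bmi1 reporter signal indicates esBAF inhibition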
Vif imaging: HIV Vif inhibition. HEK293T cells, Vif self-association by quenched fluorescence, imaging, 24 h. inhibition, % at 7.49 µM. 340,000 compounds, 0.35% hits; in the data active = inhibition above about 50%, passing the limit was not always enough; inconclusive = no clear call, values can overlap the other calls; inactive = below about 31%
Active calls of the source: *. Hits are enriched below; roughly 2.9% of the tested compounds scored in any of these assays.

Results for COc1ccccc1CNC(=O)C[C@@H]1CC[C@H]2[C@@H](COC[C@H](O)CN2Cc2ccc3c(c2)OCO3)O1 ?
esBAF inh: -1

Results for C[C@@H](NC(=O)C[C@H]1CC[C@@H](NC(=O)Cc2ccccn2)[C@H](CO)O1)c1ccccc1 ?
esBAF inh: 1

What do the screens show for `CCCNC(=O)c1cc(-c2ccc(OC)cc2)on1`?
MITF TRPM1 HTS: 41; PvdQ inh: 11; N-glyco inh: -8; esBAF inh: 4; Vif imaging: 5

What do the screens show for `O=C(CN1CCOCC1)N1[C@H](CO)[C@@H]2c3ccccc3NC[C@@H]21`?
esBAF inh: 0

Results for Cc1cc(C(=O)Nc2cccc3c2O[C@@H](CN(C)Cc2ccncc2)[C@H](C)CN([C@H](C)CO)C3=O)n(C)n1 ?
esBAF inh: 1

How did CN1CCN(c2ccc([N+](=O)[O-])cc2C(=O)c2ccc(Br)cc2)CC1 do in these assays?
Wnt act: -23; MITF TRPM1 HTS: -11; PvdQ inh: -9; N-glyco inh: 8; esBAF inh: -22; Vif imaging: -6

Results for COc1cccc(S(=O)(=O)Nc2ccc3c(c2)[C@H]2C[C@@H](CC(=O)NCCc4ccccc4)O[C@@H](CO)[C@H]2O3)c1 ?
esBAF inh: 5

How did COc1ccc(NC(=O)Nc2ccc3c(c2)C(=O)N([C@@H](C)CO)C[C@H](C)[C@H](CN(C)C(=O)Nc2ccc(F)cc2)OCCCC[C@H](C)O3)cc1 do in these assays?
esBAF inh: -6

What do the screens show for `O=C(C[C@@H]1CC[C@@H]2[C@H](COC[C@H](O)CN2C(=O)c2ccccc2)O1)N1CCOCC1`?
esBAF inh: -1

What do the screens show for `CC(=O)Nc1cccc(NC(=O)CSc2ncc(C(=O)Nc3ccccc3)c(=O)n2C)c1`?
Wnt act: 0; MITF TRPM1 HTS: -66; PvdQ inh: -6; N-glyco inh: 13; esBAF inh: 8; Vif imaging: -10

How did COc1ccc(/C=C/c2noc(-c3ccccc3O)n2)cc1 do in these assays?
MITF TRPM1 HTS: 98*; PvdQ inh: -9; N-glyco inh: -3; Vif imaging: 9

What do the screens show for `O=C(CCc1nnc(Cc2cccc(C(F)(F)F)c2)o1)NCC(F)(F)F`?
Wnt act: 3; MITF TRPM1 HTS: 11; PvdQ inh: -17; N-glyco inh: -1; Vif imaging: 8

How did CSc1n[nH]c(-c2ccc(C(F)(F)F)cc2)n1 do in these assays?
Wnt act: 21; MITF TRPM1 HTS: 41; PvdQ inh: 8; N-glyco inh: 0; esBAF inh: 41*; Vif imaging: 11

What do the screens show for `O=C(COC(=O)c1ccccc1)NCC1CCCO1` (stereo unspecified)?
MITF TRPM1 HTS: 8; PvdQ inh: -13; N-glyco inh: -1; esBAF inh: 49*; Vif imaging: -19

How did CN(C(=O)c1cc2c(s1)-c1ccccc1S(=O)(=O)C2)c1ccccc1 do in these assays?
Wnt act: 7; MITF TRPM1 HTS: 8; PvdQ inh: 4; N-glyco inh: 2; esBAF inh: 110*; Vif imaging: 17

Results for Cc1ccc2c(c1)C1CN(C)CCC1N2C(=O)c1ccccc1NS(=O)(=O)c1ccc(F)cc1 (stereo unspecified) ?
Wnt act: -4; MITF TRPM1 HTS: -11; PvdQ inh: -3; N-glyco inh: 1; Vif imaging: 1

How did CO[C@@H](CN(C)C(=O)c1cnccn1)[C@@H](C)CN([C@@H](C)CO)S(=O)(=O)c1ccc(C)cc1 do in these assays?
esBAF inh: -2

Results for Cc1cc(C)cc(NC(=O)c2sc3nc4n(c(=O)c3c2C)CCC4)c1 ?
Wnt act: 3; MITF TRPM1 HTS: 38; PvdQ inh: 4; N-glyco inh: -1; esBAF inh: 21; Vif imaging: -8

Results for COC(=O)c1ccc(NC(=O)C(=O)NCC2CCCO2)cc1 (stereo unspecified) ?
Wnt act: 14; MITF TRPM1 HTS: 14; PvdQ inh: -18; N-glyco inh: 1; esBAF inh: 45*; Vif imaging: 1

How did Cc1ccnc(NC(=O)c2ccc(S(=O)(=O)N3CCCCCC3)cc2)c1 do in these assays?
Wnt act: 34*; MITF TRPM1 HTS: 84*; PvdQ inh: -3; N-glyco inh: -9; Vif imaging: -19

Results for Cc1cc(C(=O)OCc2nnc(-c3ccccc3)o2)c(C)n1-c1ccccc1 ?
MITF TRPM1 HTS: 4; PvdQ inh: -2; N-glyco inh: -3; esBAF inh: 26; Vif imaging: -9

Results for O=S(=O)(Nc1cccc(-c2ccc(N3CCCCCC3)nn2)c1)c1ccc(F)cc1 ?
Wnt act: 17; MITF TRPM1 HTS: 63; PvdQ inh: -1; N-glyco inh: -5; esBAF inh: 56*; Vif imaging: 9
